SSB-PriA inh: inhibitors of Klebsiella pneumoniae PriA binding to SSB C-terminal tail; AID 1272365; inhibition, % at 33 µM; 430,000 tested, 0.6% active; AlphaScreen SSBct-PriA binding, biotinylated peptide; in the data active = inhibition mostly above about 37%, no sharp cut-off; inactive = mostly below about 20%;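 also: plate controls were negative control peptide for no effect and reference peptide for full effect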
Sa ugtP lethal: kills S. aureus RN4220 lacking UgtP; S. aureus RN4220 ugtP deletion, OD600 growth, 16 h; 330,000 tested, 0.54% active; growth inhibition, % (test concentration not listed); in the data active = growth inhibition above about 68%;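 also: plate controls were untreated wells for no effect and antibiotic for full effect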
RN4220 kill: kills Staphylococcus aureus RN4220; S. aureus RN4220 growth, OD600, 16 h; inhibition, % (concentration not given with the values); 330,000 tested, 0.33% active; AID 1259311; in the data active = inhibition above about 85%;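 also: plate controls were untreated cells for no effect and reference antibiotic for full effect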
* marks the source's active call; other numbers are inactive results; . = no result shown; + = active, no number. Only some compounds are listed: those with a hit (about 1% of all), similar ones and a draw of the others.

SMILES | SSB-PriA inh | Sa ugtP lethal | RN4220 kill
COc1ccc(NC(=S)Nc2ccc3nccnc3c2)cc1 | 77.3* | 1.2 | 1.9
Nc1ccc(S(=O)(=O)Nc2cnc3c(Cl)cccc3n2)cc1 | -7.2 | . | .
Clc1ccc2c(NN=Cc3ccc(Br)cc3)ccnc2c1 | -7.6 | 100.7* | 100.5*
CSc1nc2ccc(NC(=O)Cc3ccccc3)cc2s1 | -9.0 | . | .
CCN(CC)c1ccc(C(=S)NC2CCCCC2)cc1 | 3.5 | + | 89.8
CCCCCn1c(NS(=O)(=O)c2ccc(C)cc2)c(S(=O)(=O)c2ccccc2)c2nc3ccccc3nc21 | 51.9 | . | .
COc1ccc(Cn2ccnc2)cc1Br | -0.8 | 2.5 | 4.3
CCCC(=O)N1CCN(c2ccc(NC(=S)NC(=O)c3cccc(C)c3)cc2)CC1 | 19.1 | + | 94.4
CCn1cc(C(=O)O)c(=O)c2cnc(N3CCN(C(=S)NC(=O)c4ccc(OC)cc4)CC3)nc21 | -6.1 | 85.6* | 46.4
CS(=O)(=O)c1ccc(C(=O)Nc2nc(-c3ccccn3)cs2)cc1 | 74.9* | . | .
COc1ccc(CCC(=O)N2CCN(CCn3cccn3)CC2)cc1 | -5.0 | . | .
Cc1nn(C2CCS(=O)(=O)C2)c2nc(-c3cccs3)cc(C(=O)N3CCC(C(N)=O)CC3)c12 (stereo not drawn) | -4.0 | . | .
O=C(CCCc1ccccc1)NCCn1ncc2c(=O)n(Cc3cccc(Cl)c3)cnc21 | -12.0 | . | .
CN(C)C(=O)Cc1ccc(NS(=O)(=O)Cc2cc(F)cc(F)c2)cc1 | -17.0 | . | .
Cc1ccc(S(=O)(=O)Nc2c(S(=O)(=O)c3ccc(C)cc3)c3nc4ccccc4nc3n2CCC(C)C)cc1 | 62.5* | . | .
COc1ccc(CNC(=O)c2ccc(Cn3c(C)nc4ccccc43)o2)cc1 | 9.0 | . | .
CC(C)=C[C@@H]1C[C@H](C)[C@H]2CC[C@H](C)c3c(O)c(O)c(C)c1c32 | -0.2 | . | .
O=C(/C=C/c1ccc([N+](=O)[O-])cc1)Nc1nc(-c2ccc(Cl)s2)cs1 | 3.0 | . | .
O=C(NCCCn1ccnc1)C(=O)Nc1ccc2c(c1)N(S(=O)(=O)c1cccs1)CCC2 | 51.0* | . | .
CCCC12CN3CC(C)(CN(C1)C3c1cccs1)C2=O (stereo not drawn) | -8.0 | 2.0 | 0.4
O=C(Nc1nc(-c2ccc(Cl)c(Cl)c2)cs1)c1ccc(-c2nc3ccccc3s2)s1 | -9.0 | . | .
Cn1c(=O)c2c(NCc3cccs3)ccnc2n(C)c1=O | -3.0 | . | .
CCSc1ccccc1C(=O)N(CCOC)Cc1ccoc1 | -1.0 | . | .
COc1ccc(-c2ccc(=O)n(CCNS(=O)(=O)c3cc(Br)ccc3OC)n2)cc1 | -13.0 | . | .
O=C1C2C(C(=O)N1N=Cc1cc([N+](=O)[O-])c(O)cc1O)C1C=CC2C12CC2 (stereo not drawn) | -5.4 | -1.7 | 11.4
SMILES | SSB-PriA inh | Sa ugtP lethal | RN4220 kill
Cc1ccc(S(=O)(=O)NC[C@H]2CCS(=O)(=O)C2)c(C)c1 | -4.0 | . | .
Cc1ccc(-c2nnc(-c3ccccc3)c(-c3ccccc3)n2)cc1 | 1.4 | 92.2* | -8.5
COc1cccc(NC(=O)CSc2cccc3cccnc23)c1 | 21.5 | . | .
O=C(NCc1n[nH]c(=S)n1-c1ccccc1)c1ccccc1C(F)(F)F | 5.0 | . | .
CCCCOc1ccc(S(=O)(=O)N2CCN(c3ccc4nnc(CC)n4n3)CC2)cc1 | -2.0 | . | .
COc1cc(CNCCc2c[nH]c3ccccc23)ccc1OCc1ccc(F)cc1 | 39.7* | -32.9 | 20.7
CC(C)=CCc1c2c(c(O)c3c(=O)c4c(oc13)-c1cc(O)c(O)cc1OC4C=C(C)C)C=CC(C)(C)O2 (stereo not drawn) | 6.2 | -10.8 | 3.5
O=C(C(C=Nc1ccc(F)cc1)=C(O)c1ccco1)C(F)(F)F | 1.5 | . | .
O=C(CSc1nnc(-c2ccccn2)o1)Nc1ccccc1 | -9.0 | 3.7 | -1.5
O=C(NC(=S)Nc1ccc(N2CCOCC2)cc1)c1cccc(Cl)c1 | 6.0 | 92.7* | 4.7
CCOC(=O)C1Oc2ccccc2C(c2ccc(C)cc2)=C1C(=O)OC (stereo not drawn) | -25.9 | 95.4* | -0.2
COc1ccc(Cl)c2sc(N(CCN(C)C)C(=O)Cc3ccccc3)nc12 | 12.0 | . | .
CC[n+]1c(/C=C2\Sc3ccccc3N2C)ccc2cccc(C)c21 | . | 100.7* | 100.4*
COc1cc(Sc2ccc(C)cc2)c(OC)cc1N | 78.6* | -0.5 | -2.7
O=C(CCOc1ccccc1)Nc1nnc(-c2ccc3c(c2)CCCC3)o1 | -47.0 | . | .
